For part of these data: Measured potencies and affinities stand elsewhere. The source made the active and inactive calls.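 How the source made its calls, unless noted: active means primary screen hit whose calcium fluorescence ratio, in both repeats, exceeds the weak agonist control mean by 3 SD; inactive means the rest.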
Legend:
[1] = tested on: TRPC4 beta (transient receptor potential cation channel C4), mouse; assay: activators of mouse TRPC4 channel, confirmation, cell-based, Fluo4 calcium, HEK293 TRPC4beta/mu-opioid, duplicates, 10 µM (AID 2426;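 active means fluorescence ratio normalized to control raised more than 50% in primary screen plus both repeat runs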;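 on activation: percent rise of integrated ratio over buffer wells lacking compound which define 0%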); conditions: Fluo4 calcium fluorescence, at 10 µM; hits give high values
[2] = tested on: transient receptor potential cation channel C4 beta (TRPC4), mouse; assay: activators of mouse TRPC4 channel, confirmation, cell-based, second round, Fluo4, HEK293 TRPC4beta/mu-opioid, 1 µM (AID 2461;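 active means primary screen active and over 50% activation in each of two duplicate runs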;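 on activation: 0% = wells without test compound as baseline of integrated fluorescence ratio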); conditions: Fluo4 calcium fluorescence, at 1 µM; hits give high values
[3] = tested on: TRPC4 (transient receptor potential cation channel C4 beta), mouse; assay: positive allosteric modulators of mouse TRPC4, confirmation, cell-based, second round, Fluo-4, HEK293 TRPC4beta/mu-opioid, 1 µM (AID 2554;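 active means primary screen hit whose fluorescence ratio, in both repeats, exceeds the weak agonist control mean by 3 SD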); conditions: DAMGO EC20, Fluo-4 calcium flux, at 1 µM; hits give high values
[4] = tested on: TRPC4 beta (transient receptor potential cation channel C4), mouse; assay: positive allosteric modulators of mouse TRPC4, confirmation, cell-based, Fluo-4, HEK293 TRPC4beta/mu-opioid (AID 2555); conditions: DAMGO EC20, Fluo-4 calcium flux, at 10 µM; hits give high values
[5] = target: Short transient receptor potential channel 4 (Mus musculus) (UniProt Q9QUQ5); assay: inhibitors of mouse TRPC4 channel, confirmation, cell-based, Fluo4, HEK293 TRPC4beta/mu-opioid (AID 2636;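 active means calcium signal cut by more than 3 SD below the full-agonist control yet still positive, in both repeats and the earlier primary screen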); conditions: DAMGO, Fluo4 calcium flux, at 10 µM; hits give high values
Short transient receptor potential channel 4 (Mus musculus), sequence (Q9QUQ5 whole entry, looked up): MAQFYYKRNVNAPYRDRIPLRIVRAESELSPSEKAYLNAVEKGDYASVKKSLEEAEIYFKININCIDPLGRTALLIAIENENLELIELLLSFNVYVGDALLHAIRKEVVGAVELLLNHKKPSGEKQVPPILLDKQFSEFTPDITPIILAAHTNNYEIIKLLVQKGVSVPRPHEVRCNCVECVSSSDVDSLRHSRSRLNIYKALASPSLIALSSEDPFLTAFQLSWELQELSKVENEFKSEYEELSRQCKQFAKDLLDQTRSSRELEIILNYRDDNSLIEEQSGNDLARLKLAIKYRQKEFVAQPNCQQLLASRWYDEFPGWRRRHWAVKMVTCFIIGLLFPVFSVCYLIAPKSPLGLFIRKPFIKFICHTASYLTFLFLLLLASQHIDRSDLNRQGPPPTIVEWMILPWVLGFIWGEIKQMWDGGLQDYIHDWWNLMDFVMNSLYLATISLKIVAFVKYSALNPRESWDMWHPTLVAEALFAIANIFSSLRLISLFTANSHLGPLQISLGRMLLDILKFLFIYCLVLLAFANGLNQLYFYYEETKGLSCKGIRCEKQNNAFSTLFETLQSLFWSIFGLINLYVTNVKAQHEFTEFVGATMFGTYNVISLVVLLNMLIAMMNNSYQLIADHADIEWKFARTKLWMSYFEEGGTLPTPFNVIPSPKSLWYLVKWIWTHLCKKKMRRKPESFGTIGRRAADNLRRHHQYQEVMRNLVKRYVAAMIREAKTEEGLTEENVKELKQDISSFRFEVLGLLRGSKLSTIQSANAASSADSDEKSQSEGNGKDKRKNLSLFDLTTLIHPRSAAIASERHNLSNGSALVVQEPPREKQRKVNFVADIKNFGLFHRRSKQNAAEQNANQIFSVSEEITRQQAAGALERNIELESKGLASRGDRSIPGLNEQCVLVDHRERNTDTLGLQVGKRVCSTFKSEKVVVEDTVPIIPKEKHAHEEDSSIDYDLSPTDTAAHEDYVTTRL

[6] = target: Short transient receptor potential channel 4 (Mus musculus) (UniProt Q9QUQ5); assay: inhibitors of mouse TRPC4 channel, confirmation, cell-based, second round, Fluo4, HEK293 TRPC4beta/mu-opioid, 1 µM (AID 2637;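 active means calcium signal ratio cut to more than 3 SD under the fully stimulated control mean yet still positive, in both repeats and the primary screen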); conditions: Fluo4 calcium flux, DAMGO, at 1 µM; hits give high values
[7] = target: Short transient receptor potential channel 4 (Mus musculus) (UniProt Q9QUQ5); assay: TRPC4 positive allosteric modulators, dose response, cell-based, HEK293 TRPC4/mu-opioid, Fluo-4 calcium, EC20 DAMGO (AID 434941;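 active means earlier screen potentiator hit that boosts the TRPC4 ion channel at some dose, with a dose response; inactive means no potentiation, no dose response, or not a prior hit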;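 further: calcium entry triggered by an EC20 dose of DAMGO at the co-expressed mu-opioid receptor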)
[8] = target: Short transient receptor potential channel 4 (Mus musculus) (UniProt Q9QUQ5); assay: mouse TRPC4 channel inhibitors, dose response, cell-based, HEK293 TRPC4/mu-opioid, Fluo-4 calcium (AID 434942;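 active means primary screen inhibitor hit that blocks the TRPC4 channel at some tested dose, yielding a dose curve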)
[9] = target: Short transient receptor potential channel 6 (Mus musculus) (UniProt Q61143); assay: inhibition of mouse TRPC6 channel, confirmation, selectivity assay for TRPC4 inhibitor project, cell-based, HEK293, membrane potential dye, duplicate (AID 434948;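 active means active in primary screen and both duplicates, each dropping signal beyond three positive-control SD with fluorescence still positive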); conditions: HEK293 TRPC6, membrane potential dye fluorescence, at 10 µM, stimulated with maximal-effect acetylcholine; hits give high values
Short transient receptor potential channel 6 (Mus musculus), sequence (Q61143 whole entry, looked up): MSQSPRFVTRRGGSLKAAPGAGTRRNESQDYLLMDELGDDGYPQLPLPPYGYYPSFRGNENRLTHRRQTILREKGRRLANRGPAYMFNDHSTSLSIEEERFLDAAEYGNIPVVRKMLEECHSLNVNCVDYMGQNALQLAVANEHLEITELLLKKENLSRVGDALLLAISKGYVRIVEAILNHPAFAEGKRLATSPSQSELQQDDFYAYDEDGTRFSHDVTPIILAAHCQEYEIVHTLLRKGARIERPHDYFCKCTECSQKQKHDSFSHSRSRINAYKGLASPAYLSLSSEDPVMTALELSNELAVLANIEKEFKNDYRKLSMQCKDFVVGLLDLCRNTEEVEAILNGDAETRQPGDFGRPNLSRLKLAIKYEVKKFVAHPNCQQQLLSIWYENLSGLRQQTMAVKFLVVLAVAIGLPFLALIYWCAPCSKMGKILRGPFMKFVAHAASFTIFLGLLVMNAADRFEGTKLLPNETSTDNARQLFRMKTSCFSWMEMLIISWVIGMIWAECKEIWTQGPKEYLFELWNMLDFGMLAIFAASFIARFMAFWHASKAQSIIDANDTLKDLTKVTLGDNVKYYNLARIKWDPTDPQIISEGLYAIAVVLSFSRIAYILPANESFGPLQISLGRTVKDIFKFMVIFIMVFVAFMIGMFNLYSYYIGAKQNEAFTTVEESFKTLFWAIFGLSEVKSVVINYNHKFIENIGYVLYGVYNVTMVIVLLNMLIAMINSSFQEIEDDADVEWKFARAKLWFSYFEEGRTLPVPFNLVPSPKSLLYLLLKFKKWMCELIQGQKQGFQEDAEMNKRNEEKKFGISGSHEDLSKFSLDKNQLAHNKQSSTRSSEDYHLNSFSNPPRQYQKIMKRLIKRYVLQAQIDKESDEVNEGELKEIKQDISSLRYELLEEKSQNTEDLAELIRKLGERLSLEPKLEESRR

[10] = target: Short transient receptor potential channel 6 (Mus musculus) (UniProt Q61143); assay: activation of mouse TRPC6 channel, confirmation, selectivity assay for TRPC4 activator project, cell-based, HEK293, membrane potential dye, duplicate (AID 434950;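 active means membrane potential signal rise above negative control mean plus 3 SD in both duplicates, also active in the earlier TRPC4 screen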;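 on activation: 0% = buffer only wells and 100% = acetylcholine maximal-effect wells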); conditions: HEK293 TRPC6, membrane potential fluorescence, at 10 µM; hits give high values
[11] = target: Short transient receptor potential channel 6 (Mus musculus) (UniProt Q61143); assay: TRPC6 potentiation by TRPC4 potentiator hits, confirmation, selectivity assay for TRPC4 potentiator project, HEK293 cells, membrane potential dye, duplicate (AID 434952;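 active means compound raising the membrane signal above positive-control mean plus 3 SD in both repeats, and a primary screen hit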); conditions: HEK293 TRPC6, membrane potential dye fluorescence, at 10 µM, maximal acetylcholine added after compound; hits give high values
[12] = target: Short transient receptor potential channel 4 (Mus musculus) (UniProt Q9QUQ5); assay: calcium flux activators in TRPC4/5HT1a cells, counter-screen for TRPC4 activator project, cell-based, second counter screen, HEK293 TRPC4/5HT1a, Fluo-4 (AID 434977;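 active means calcium signal rise above buffer-control mean plus 5 SD in both duplicates, and also a hit in the primary screen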;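 on activation: plate controls were assay buffer for no effect and maximal serotonin response for full effect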); conditions: Fluo-4 calcium flux, at 10 µM; hits give high values
[13] = calcium flux inhibitors in TRPC4/5HT1a cells, confirmation, counter-screen for TRPC4 inhibitor project, cell-based, second counter screen, HEK293 TRPC4/5HT1a, Fluo-4 (AID 434978;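 active means primary screen active whose calcium signal fell more than 3 SD beyond the full-serotonin control mean in both duplicate plates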;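 further: serotonin given first at submaximal then at maximal dose after compound preincubation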); conditions: Fluo-4 calcium flux, at 10 µM, serotonin added to trigger calcium flux; hits give high values
[14] = tested on: TRPC4 (mouse), co-expressed with 5HT1a in HEK293; assay: calcium flux potentiators in TRPC4/5HT1a cells, confirmation, counter-screen for TRPC4 potentiator project, cell-based, second counter screen, HEK293 TRPC4/5HT1a, Fluo-4 (AID 434979;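 active means signal rise over 3 SD above mean of control wells given weak agonist, in both repeats and first screen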); conditions: Fluo-4 calcium flux, at 10 µM, serotonin added at its EC20 dose; hits give high values
[15] = calcium flux activation in mu-opioid HEK293 cells, confirmation, counter-screen for TRPC4 activator project, cell-based, HEK293 mu-opioid receptor line (AID 449723;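 active means hit in primary screen, with calcium signal over 5 SD above buffer well mean in both duplicates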;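 further: counter screen cells carry the mu-opioid receptor alone and lack TRPC4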); conditions: Fluo-4 calcium fluorescence, at 10 µM; hits give high values
[16] = calcium flux enhancement in mu-opioid HEK293 cells, confirmation, counter-screen for TRPC4 allosteric potentiator project, cell-based, HEK293 mu-opioid receptor line (AID 449724;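 active means calcium signal rise more than 3 SD above the low-dose agonist control mean, in both duplicate plates and the primary screen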); conditions: Fluo-4 calcium flux, at 10 µM, compound added before EC20 DAMGO stimulus; hits give high values

CN(CCOc1ccc(Br)cc1)CC(O)c1ccccc1 (stereo not given)
active: activation [1] 71% | activation [10] 41.5% | activation [12] 12.6%
inactive: outcome [2] | outcome [3] | outcome [4] | outcome [5] | outcome [6] | outcome [7] | outcome [8] | outcome [9] | outcome [11] | outcome [13] | outcome [14] | outcome [15] | outcome [16]

CC(COc1ccccc1)N1CCC(CO)(CCc2ccccc2)CC1 (stereo not given)
active: activation [10] 95.5%
inactive: outcome [1] | outcome [2] | outcome [3] | outcome [4] | outcome [5] | outcome [6] | outcome [7] | outcome [8] | outcome [9] | outcome [11] | outcome [12] | outcome [13] | outcome [14] | outcome [15] | outcome [16]

CN1C(CC(=O)Nc2ccc(Br)cc2)c2ccccc2CC1(C)C (stereo not given)
inactive: outcome [2] | outcome [3] | outcome [4] | outcome [5] | outcome [6] | outcome [7] | outcome [8] | outcome [9] | outcome [11] | outcome [13] | outcome [14] | outcome [15] | outcome [16]
active: activation [1] 97% | activation [10] 28.5% | activation [12] 7.45%

COc1cc2ccccc2cc1C(=O)NCC(c1cccs1)N(C)C (stereo not given)
active: activation [1] 164% | activation [10] 59.5%
inactive: outcome [2] | outcome [3] | outcome [4] | outcome [5] | outcome [6] | outcome [7] | outcome [8] | outcome [9] | outcome [11] | outcome [12] | outcome [13] | outcome [14] | outcome [15] | outcome [16]

COc1cccc(C(=O)NC2CCCN(C3Cc4ccccc4C3)C2)c1OC (stereo not given)
inactive: outcome [2] | outcome [3] | outcome [4] | outcome [5] | outcome [6] | outcome [7] | outcome [8] | outcome [9] | outcome [11] | outcome [13] | outcome [14] | outcome [15] | outcome [16]
active: activation [1] 132% | activation [10] 57.5% | activation [12] 82.8%

COc1ccc(CC(=O)NCC(c2ccc(OC)cc2)N(C)C)cc1 (stereo not given)
inactive: outcome [3] | outcome [4] | outcome [5] | outcome [6] | outcome [7] | outcome [8] | outcome [9] | outcome [11] | outcome [12] | outcome [13] | outcome [14] | outcome [15] | outcome [16]
active: activation [1] 200% | activation [2] 95% | activation [10] 46.5%

CN1CCC(=O)N([C@H](CSc2ccc(Br)cc2)Cc2ccccc2)CC1
inactive: outcome [1] | outcome [2] | outcome [3] | outcome [4] | outcome [5] | outcome [6] | outcome [7] | outcome [8] | outcome [9] | outcome [11] | outcome [12] | outcome [13] | outcome [14] | outcome [15] | outcome [16]
active: activation [10] 33%

Cc1cccc(C(=O)NC(=S)NNC(=O)Cc2ccccc2)c1
active: activation [1] 238% | activation [10] 32.5% | activation [12] 133% | activation [15] 44.1%
inactive: outcome [2] | outcome [3] | outcome [4] | outcome [5] | outcome [6] | outcome [7] | outcome [8] | outcome [9] | outcome [11] | outcome [13] | outcome [14] | outcome [16]

CN(C)C(CNC(=S)Nc1ccccc1Cl)c1cccnc1 (stereo not given)
active: activation [1] 109% | activation [2] 144%
inactive: outcome [3] | outcome [4] | outcome [5] | outcome [6] | outcome [7] | outcome [8] | outcome [9] | outcome [10] | outcome [11] | outcome [12] | outcome [13] | outcome [14] | outcome [15] | outcome [16]

O=C1/C(=C\c2cc([N+](=O)[O-])ccc2O)SC(=S)N1Cc1ccc(Cl)cc1
active: activation [1] 147% | potentiation [4] 21% | activation [10] 529% | potentiation, percent of control [11] 192% | activation [12] 147% | potentiation [14] 21% | activation [15] 158% | activation [16] 5450%
inactive: outcome [2] | outcome [3] | outcome [5] | outcome [6] | outcome [7] | outcome [8] | outcome [9] | outcome [13]

CN(C)C(CNC(=O)CCS(=O)(=O)c1ccccc1)c1ccccc1 (stereo not given)
active: activation [1] 77% | activation [2] 75%
inactive: outcome [3] | outcome [4] | outcome [5] | outcome [6] | outcome [7] | outcome [8] | outcome [9] | outcome [10] | outcome [11] | outcome [12] | outcome [13] | outcome [14] | outcome [15] | outcome [16]

Cc1ccc(C(=O)NNC(=S)NC(=O)COc2ccccc2)cc1
inactive: outcome [2] | outcome [3] | outcome [4] | outcome [5] | outcome [6] | outcome [7] | outcome [8] | outcome [9] | outcome [10] | outcome [11] | outcome [13] | outcome [14] | outcome [15] | outcome [16]
active: activation [1] 171% | activation [12] 112%

Cc1ccc(S(=O)(=O)/N=C2/NC(=O)/C(=C\c3cc(Br)cc(Br)c3O)S2)cc1
active: potentiation [4] 35% | activation [10] 447% | activation [12] 45.6% | potentiation [14] 9.14% | activation [15] 60.8% | activation [16] 600%
inactive: outcome [1] | outcome [2] | outcome [3] | outcome [5] | outcome [6] | outcome [7] | outcome [8] | outcome [9] | outcome [11] | outcome [13]

O=c1c(Cc2ccccc2)c(O)ccn1CCc1cnc[nH]1
active: activation [1] 134% | activation [12] 39.3%
inactive: outcome [2] | outcome [3] | outcome [4] | outcome [5] | outcome [6] | outcome [7] | outcome [8] | outcome [9] | outcome [10] | outcome [11] | outcome [13] | outcome [14] | outcome [15] | outcome [16]

Cn1c2ccccc2c(=O)c2c(=O)n(C3CCCCC3)c(-c3ccco3)nc21
inactive: outcome [1] | outcome [2] | outcome [3] | outcome [4] | outcome [5] | outcome [6] | outcome [7] | outcome [8] | outcome [9] | outcome [10] | outcome [11] | outcome [12] | outcome [13] | outcome [14] | outcome [16]
active: activation [15] 68.6%
